Experimental data: the supplement of paper PMC13380429

Tested on: Vero E6 infected with SARS-CoV-2
Assay: inhibition of SARS-CoV-2 cytopathic effect; higher = more antiviral protection, active = above 15
Details: 48 h

Measured: inhibition of SARS-CoV-2 cytopathic effect

O=C(O)Cn1nnc(-c2cc(N3CCC(Oc4cc(F)ccc4Br)CC3)no2)n1
inactive: 1 nM -0.51% | 8.33 nM -0.71% | 100 nM 1.39% | 833.33 nM -0.54% | 10000 nM 1.73%

COC[C@H](C)Oc1cc(O[C@@H](C)Cc2ccccc2)cc(C(=O)Nc2ccc(C(=O)O)cn2)c1
inactive: 1 nM -1.62% | 8.33 nM 2.26% | 100 nM 1.23% | 833.33 nM -0.06% | 10000 nM 0.06%

N#CCCCSC(=N)N [kevetrin]
inactive: 1 nM -0.54% | 8.33 nM -2.73% | 100 nM -3.7% | 833.33 nM -3.14% | 10000 nM -0.14%

C/C=C/C[C@@H](C)C(=O)[C@H]1C(=O)N[C@@H](C(C)C)C(=O)N(C)CC(=O)N(C)[C@@H](CC(C)C)C(=O)N[C@@H](C(C)C)C(=O)N(C)[C@@H](CC(C)C)C(=O)N[C@@H](C)C(=O)N[C@H](C)C(=O)N(C)[C@@H](CC(C)C)C(=O)N(C)[C@@H](CC(C)C)C(=O)N(C)[C@@H](C(C)C)C(=O)N1C [valspodar]
inactive: 1 nM -5.19% | 8.33 nM -0.88% | 100 nM -1.83% | 833.33 nM 0.22% | 10000 nM 8.33%

CN(C)c1ccc2c(c1)Sc1cc(N(C)C)ccc1N2 [leucomethylene-blue]
inactive: 1 nM 2.22% | 8.33 nM 0.11% | 100 nM 0.26% | 833.33 nM 0.69% | 10000 nM -7.13%

c1cnc(NCc2ccc(CNc3ncccn3)cc2)nc1
inactive: 1 nM -2.38% | 8.33 nM -1.7% | 100 nM -0.65% | 833.33 nM -1.46% | 10000 nM -0.62%

C=C1/C(=C\C=C2/CCC[C@]3(C)[C@@H]([C@H](C)/C=C/[C@H](C)C(C)(C)O)CC[C@@H]23)C[C@@H](O)C[C@@H]1O [ercalcitriol]
inactive: 1 nM -1.77% | 8.33 nM 0.83% | 100 nM -0.6% | 833.33 nM 2.88% | 10000 nM 3.34%

Nc1c(CC(=O)O)cccc1C(=O)c1ccc(Br)cc1 [bromfenac]
inactive: 1 nM -1.88% | 8.33 nM 0.84% | 100 nM -0.8% | 833.33 nM -0.93% | 10000 nM -0.48%

CC(C)[C@@H]1CC[C@@H](C)C[C@H]1O [levomenthol]
inactive: 1 nM 0.46% | 8.33 nM -1.68% | 100 nM 1.02% | 833.33 nM 0.09% | 10000 nM -0.2%

O=P(O)(NCCCl)NCCCl [palifosfamide]
inactive: 1 nM 0.85% | 8.33 nM 0.49% | 100 nM 3.57% | 833.33 nM -1.07% | 10000 nM -7.07%

CC(C)(C)[C@]1(O)CC2OC(=O)CC23C(=O)OC2OC(=O)[C@H](O)C231 (stereo not given in full) [bilobalide]
inactive: 1 nM -0.27% | 8.33 nM 0.92% | 100 nM 0.44% | 833.33 nM -0.26% | 10000 nM -0.37%

CCc1ccc(CCOc2ccc(CC3SC(=O)NC3=O)cc2)nc1 (stereo not given) [pioglitazone]
inactive: 1 nM -1.62% | 8.33 nM 1.34% | 100 nM 1.49% | 833.33 nM -8.11% | 10000 nM 1.27%

Cc1cccc(CN2CCN(C(c3ccccc3)c3ccc(Cl)cc3)CC2)c1 (stereo not given) [meclizine]
inactive: 1 nM 4.53% | 8.33 nM 3.44% | 100 nM 2.18% | 833.33 nM 4.25% | 10000 nM 3.46%

C[C@@H](O[C@H]1OCCN(Cc2n[nH]c(=O)[nH]2)[C@H]1c1ccc(F)cc1)c1cc(C(F)(F)F)cc(C(F)(F)F)c1 [aprepitant]
inactive: 1 nM -2.6% | 8.33 nM -2.93% | 100 nM -3.21% | 833.33 nM -4.32% | 10000 nM -6.5%

CC(=O)N[C@H]1[C@@H](O)[C@H](O)[C@@H](CO)O[C@@H]1O [N-acetylmannosamine]
inactive: 1 nM 0.48% | 8.33 nM -0.18% | 100 nM -0.61% | 833.33 nM -1.2% | 10000 nM 1.32%

N=C(N)c1ccc(-c2ccc(-c3ccc(C(=N)N)cc3)o2)cc1 [furamidine]
inactive: 1 nM -2.49% | 8.33 nM 0.26% | 100 nM -3.62% | 833.33 nM 0.94% | 10000 nM 2.72%

CCCc1cc(C(N)=S)ccn1 [protionamide]
inactive: 1 nM -1.61% | 8.33 nM 2.36% | 100 nM 1.7% | 833.33 nM 3.81% | 10000 nM -1.88%
